# Shown are actives, neighbours in structure and some others; about 3.7% of the full set was active somewhere.
# Kir21 block: Kir2.1 (mouse) channel inhibition; P35561; HEK293-Kir2.1, FluxOR thallium flux fluorescence; hits give low values; hit rate 0.85% among 310,000; B-score at 10 µM; AID 1672;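 active means fluorescence ratio B-score at or below minus 3 SD of library scores, with starting-brightness B-score within 2 SD, cut at about -4.2 in these data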;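 further: channel flux triggered by added potassium and thallium sulfate stimulus; B-score of peak minus minimum fluorescence over baseline after thallium stimulus; more negative B-score means stronger Kir2.1 block with less thallium influx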
# Target sequence (P35561 whole entry, looked up): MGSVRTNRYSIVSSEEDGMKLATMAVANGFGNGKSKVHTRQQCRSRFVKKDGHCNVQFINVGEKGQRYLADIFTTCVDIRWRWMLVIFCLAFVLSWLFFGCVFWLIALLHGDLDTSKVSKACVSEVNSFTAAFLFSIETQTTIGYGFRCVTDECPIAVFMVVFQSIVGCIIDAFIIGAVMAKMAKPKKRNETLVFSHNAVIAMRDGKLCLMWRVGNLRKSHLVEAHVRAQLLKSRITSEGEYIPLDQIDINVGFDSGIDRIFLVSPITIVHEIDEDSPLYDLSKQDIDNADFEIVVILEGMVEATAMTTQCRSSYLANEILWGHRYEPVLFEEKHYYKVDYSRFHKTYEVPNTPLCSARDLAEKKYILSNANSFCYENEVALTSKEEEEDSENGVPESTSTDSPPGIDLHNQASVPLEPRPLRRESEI
# CHT block: inhibitors of human choline transporter CHT. Q9GZV3. CHT-expressing cells, membrane potential dye, choline response; hits give low values. B-score at 10 µM. hit rate 0.86% among 310,000;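 active means B-score over 3 SD under the library average, and starting fluorescence ratio not unusually high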;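 further: choline stimulus applied at its EC90 after an EC20 pre-addition; B-score computed on integrated fluorescence ratio after choline addition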
# TMEM16A act: mouse TMEM16A channel activation, primary screen; Q8BHY3; HEK293 TMEM16A/YFP-H148Q/I152L, iodide quench fluorescence; hits give low values; B-score at 10 µM; hit rate 0.3% among 340,000;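 active means fluorescence-ratio B-score plate-corrected deviation score at least 3 library SD below zero, with starting fluorescence score within 5 deviations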;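 further: channel opened by trigger with iodide after compound preincubation; score built on the fluorescence ratio of max minus min over baseline; more negative score means more quench and so TMEM16A activation or potentiation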
# ANO1 block: mouse TMEM16A channel inhibition, primary screen. HEK293 TMEM16A/YFP iodide influx fluorescence, ionomycin. normalized B-score (activity score, 25-100; higher = stronger inhibition) at 10 µM. hit rate 1.2% among 310,000. AID 588511;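 active means ratio plate-corrected score three or more library SD toward inhibition, starting fluorescence score within five deviations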;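 further: score derived from kinetic fluorescence span divided by baseline fluorescence per well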
# GPR7 antagonist: blocks human GPR7 receptor signaling. GPR7-expressing cells, fluorescence antagonist assay. inhibition, % at 4.4 µM. hit rate 1.1% among 290,000. AID 1861; in the data active means inhibition above about 16%, passing the limit was not always enough;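 further: cells stimulated with the agonist NPW; 0% = agonist with vehicle and 100% = vehicle without agonist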
# CHT allo act: allosteric activators of human choline transporter CHT; B-score at 10 µM; AID 488977; CHT-expressing cells, membrane potential dye, choline EC20; hits give high values; LV-AA mutant CHT in HEK293 cells; hit rate 0.49% among 310,000;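 active means initial fluorescence not abnormally high and integrated response B-score, plate-corrected, over 3 SD above library mean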
# TMEM16A reconf: reconfirmed blocker of mouse TMEM16A calcium-activated chloride channel; shares compounds with ANO1 block; HEK293 TMEM16A/YFP-H148Q, iodide quench fluorescence; ionomycin added to raise cell calcium; inhibition, % at 10 µM; hit rate 39% among 2,300; AID 652189;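 active means mean duplicate percent inhibition, scaled so buffer wells are 0 and the reference blocker 100, over three buffer SD above buffer mean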
# TMEM16A Ca cntr: calcium mobilization counter-screen hit for TMEM16A inhibitor series | hit rate 2% among 2,300 | shares compounds with ANO1 block | AID 652231 | TMEM16A/YFP HEK293, Fluo4 calcium mobilization | calcium response (% of ionomycin), % at 10 µM;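 active means duplicate-averaged calcium signal over 20% of the ionomycin maximum, relative to buffer baseline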;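 further: each well's signal is peak minus trough fluorescence divided by its pre-addition baseline; 0% = buffer wells and 100% = ionomycin wells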
# Parental YFP cnt: parental YFP-HEK293 iodide quench counter-screen activity. shares compounds with ANO1 block. YFP ratio F(max-min)/F0 at 10 µM. AID 652233. 2,300 tested, under 10 active. ionomycin;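 active means yellow fluorescent protein signal ratio exceeding the buffer control mean by over 5 SD of those controls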;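 further: ratio is mean of duplicate wells from kinetic YFP trace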
# ClC-1 inh: blocks the rat ClC-1 voltage-dependent chloride channel | ratio percent, % at 10 µM | CHO ClC-1-YFP, iodide influx fluorescence quench; iodide control reads 0, buffer control 100 | 2,300 tested, under 10 active | shares compounds with ANO1 block;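 active means duplicate-mean ratio percent above the mean of iodide-only control wells, which defines zero, plus 5 of their SD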;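 further: higher percent means stronger block of ClC-1 iodide influx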
# * hit, by the source's call; i = inactive; · = no result given.
SMILES,Kir21 block,CHT block,TMEM16A act,ANO1 block,GPR7 antagonist,CHT allo act,TMEM16A reconf,TMEM16A Ca cntr,Parental YFP cnt,ClC-1 inh
O=C(Oc1c(Cl)cc(Cl)c2ccccc12)N1CCCCC1,0.08,i,i,100*,-13,i,i,i,-1,-10
CCCOc1ccc(N2C(=O)CC(N3CC=C(c4ccccc4)CC3)C2=O)cc1 (configuration not stated),0.97,i,i,i,-12,i,·,·,·,·
CCCCn1c(O)c(C(C)=NCCN2CCCCC2)c(=O)[nH]c1=O,0,i,i,i,-6,i,i,i,-0.96,1
CN1C[C@H](CO)C[C@@H]2c3cccc4[nH]cc(c34)C[C@H]21,-0.41,i,i,i,-13,i,·,·,·,·
CCN(CC)C(=O)N[C@H]1C[C@@H]2c3cccc4[nH]cc(c34)C[C@H]2N(C)C1,-0.08,i,i,i,-6,i,i,i,-1,-3

# Source: PubChem (several laboratories)
